# Assay results published in a collection of fitness landscapes (doi:10.1038/s41467-024-54723-y).
# Whole data set: some 18,000 sequences, median “TetR repression strength (sort-seq, GFP reporter)” near 0.23, cut for the highest 2% near 0.68. What follows is part of a selection rich in the highest values, with near analogues and random picks from the rest.
# Biological target: TetR (class B, Tn10) (UniProt P04483)
# Test: TetR repression strength (sort-seq, GFP reporter) (relative to tetO2 = 1); higher = stronger repression
# Settings: E. coli
# Method in brief: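 E. coli SIG10-MAX carried a low-copy plasmid library with eight randomized operator positions between a constitutive promoter and sfGFP, with TetR constitutively expressed. Cells grew 5 h at 37 °C in LB with 50 µg/mL chloramphenicol, then 10^6 cells were FACS-sorted into 13 fluorescence bins, each Illumina-sequenced. Repression strength is the top bin index plus one minus the read-weighted mean bin, divided by the wild-type operator value. Three independent transformations; variants with ≥30 reads in all replicates and CV ≤0.5 were averaged.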
# Sequence of TetR (class B, Tn10) (P04483 whole entry): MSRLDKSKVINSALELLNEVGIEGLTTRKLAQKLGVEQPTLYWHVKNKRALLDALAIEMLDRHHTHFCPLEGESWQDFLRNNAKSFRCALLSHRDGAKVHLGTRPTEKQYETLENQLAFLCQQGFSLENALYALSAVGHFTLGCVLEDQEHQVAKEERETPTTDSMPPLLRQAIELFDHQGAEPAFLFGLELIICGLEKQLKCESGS
row,Sequence,TetR repression strength
1,TCCCAATTAGTTTGAGAGA,0.313
2,TCCCGTACAGTTGATGAGA,0.2
3,TCCCACTAAGTGATAGAGA,0.427
4,TCCCTGCCAGTGATAGAGA,0.646
5,TCCCTATCAGTAAGTGAGA,0.545
6,TCCCATTCAGTCTTTGAGA,0.228
7,TCCCTACAAGTCATCGAGA,0.309
8,TCCCTAACAGTGATTGAGA,0.745
9,TCCCGGAGAGTTTCTGAGA,0.191
10,TCCCGACGAGTAGCAGAGA,0.486
11,TCCCTTGCAGTGACCGAGA,0.315
12,TCCCCGGGAGTCCACGAGA,0.252
13,TCCCCCCCAGTGGATGAGA,0.232
14,TCCCGGAGAGTGCTGGAGA,1.07
15,TCCCAATCAGTGAAAGAGA,0.686
16,TCCCAGTTAGTCTTTGAGA,0.334
17,TCCCGCAGAGTGTAGGAGA,0.191
18,TCCCAACGAGTCGACGAGA,0.696
19,TCCCTCCCAGTGTCGGAGA,0.295
20,TCCCGTTTAGTGTTTGAGA,0.0592
21,TCCCGGTAAGTGGGTGAGA,0.141
22,TCCCGAGCAGTAACAGAGA,0.752
23,TCCCGCTGAGTCGGCGAGA,0.15
24,TCCCGAGCAGTGATAGAGA,0.75
25,TCCCAGGTAGTGGCGGAGA,0.176
26,TCCCTTCCAGTTTCAGAGA,0.819

row,Sequence,TetR repression strength
1,TCCCGGGGAGTGGCTGAGA,0.301
2,TCCCTATCAGTGAGTGAGA,0.79
3,TCCCTTTTAGTGCCTGAGA,0.325
4,TCCCCTCTAGTGTTTGAGA,0.945
5,TCCCCGAAAGTGACCGAGA,1.21
6,TCCCATTTAGTCGGAGAGA,0.231
7,TCCCAGCTAGTTTCTGAGA,0.207
8,TCCCCATCAGTGGTAGAGA,0.417
9,TCCCAACTAGTCGAAGAGA,0.267
10,TCCCACTGAGTGAGAGAGA,0.473
11,TCCCGGTGAGTATGCGAGA,1.15
12,TCCCTGCGAGTTCGTGAGA,0.297
13,TCCCTTTGAGTATGCGAGA,0.127
14,TCCCGTGCAGTAACAGAGA,0
15,TCCCGTTCAGTGCTTGAGA,0.367
16,TCCCTATCAGTAGGCGAGA,0.414
17,TCCCTGCTAGTGGCAGAGA,0.119
18,TCCCATTCAGTCAATGAGA,0.457
19,TCCCGCGCAGTGTAAGAGA,0.222
20,TCCCAACCAGTAATGGAGA,0.713
21,TCCCTACCAGTGATAGAGA,0.94
22,TCCCGGGAAGTCCTCGAGA,0.985
23,TCCCACTTAGTAAGTGAGA,0.141
24,TCCCGTTCAGTGAGAGAGA,0.516
25,TCCCGACTAGTCAGGGAGA,0.515
26,TCCCACCAAGTGTTCGAGA,0.311

row,Sequence,TetR repression strength
1,TCCCGGGCAGTGATAGAGA,0.571
2,TCCCTTGGAGTCGTTGAGA,0.304
3,TCCCAACGAGTTGTGGAGA,0.189
4,TCCCTAACAGTTACAGAGA,0.203
5,TCCCGTGGAGTCGTGGAGA,0.209
6,TCCCCAGTAGTCTGAGAGA,0.0196
7,TCCCAGATAGTCGAAGAGA,0.115
8,TCCCTGATAGTTCGAGAGA,0.244
9,TCCCCGGTAGTTTGCGAGA,0.971
10,TCCCCACTAGTGGCGGAGA,0.514
11,TCCCTATCAGTTATAGAGA,0.809
12,TCCCAACTAGTAAATGAGA,0.567
13,TCCCACCAAGTGAGGGAGA,0.324
14,TCCCTTTTAGTGCATGAGA,0.711
15,TCCCTAACAGTGAGTGAGA,0.514
16,TCCCGATAAGTCAGTGAGA,0.747
17,TCCCGTCGAGTAAGTGAGA,0.219
18,TCCCGGTAAGTAACGGAGA,0.201
19,TCCCAATGAGTCAATGAGA,0.207
20,TCCCGCCTAGTAGGCGAGA,0.391
21,TCCCGGCTAGTAGCAGAGA,0.0201
22,TCCCGCGGAGTCCTCGAGA,0.294
23,TCCCTACTAGTACGGGAGA,0.394
24,TCCCTTGGAGTCATGGAGA,0.307
25,TCCCCATAAGTCCTTGAGA,0.415
26,TCCCTTTCAGTAATAGAGA,0.745

row,Sequence,TetR repression strength
1,TCCCTTCAAGTCATTGAGA,0.0199
2,TCCCATTCAGTCCGCGAGA,0.259
3,TCCCAAGCAGTGACAGAGA,0.432
4,TCCCGGGAAGTGGGGGAGA,0.274
5,TCCCGTGGAGTACTAGAGA,0.229
6,TCCCGCGGAGTGGTGGAGA,0.155
7,TCCCTGGCAGTGATGGAGA,0.189
8,TCCCGTCAAGTGGATGAGA,0.109
9,TCCCTGCTAGTGATAGAGA,0.638
10,TCCCGTAGAGTGTACGAGA,0.175
11,TCCCCGTTAGTTTTAGAGA,0.25
12,TCCCCGAGAGTGAGGGAGA,0.129
13,TCCCCGTCAGTGTGCGAGA,0.333
14,TCCCGTCGAGTGCCGGAGA,0.363
15,TCCCTGTCAGTGGCAGAGA,0.545
16,TCCCGTCGAGTGAAGGAGA,0.311
17,TCCCTTTAAGTGCACGAGA,0.207
18,TCCCGGCGAGTAGACGAGA,1.03
19,TCCCAGGGAGTTGACGAGA,0.0614
20,TCCCAGGGAGTGCCGGAGA,0.19
21,TCCCGTAAAGTTCAAGAGA,0.415
22,TCCCACGAAGTAGGGGAGA,0.104
23,TCCCTTTTAGTGTATGAGA,0.271
24,TCCCGGCAAGTTTTTGAGA,0.238
25,TCCCTCAGAGTGGACGAGA,0.314
26,TCCCGGAGAGTTACAGAGA,0.245

row,Sequence,TetR repression strength
1,TCCCTGACAGTTGGCGAGA,0.301
2,TCCCATCTAGTATCGGAGA,0.908
3,TCCCAGCGAGTTACAGAGA,0.238
4,TCCCTATGAGTGTGGGAGA,0.223
5,TCCCATCGAGTCGGTGAGA,0.179
6,TCCCATGGAGTATGAGAGA,0.417
7,TCCCCTAGAGTCTGAGAGA,0.122
8,TCCCCTCAAGTCGAGGAGA,0.125
9,TCCCGGGCAGTATTCGAGA,0.136
10,TCCCGTGAAGTGAGCGAGA,0.888
11,TCCCAGGGAGTGGGCGAGA,0.312
12,TCCCTTAAAGTATGCGAGA,0.238
13,TCCCGGGCAGTAGGCGAGA,1.05
14,TCCCATATAGTTAGCGAGA,0.247
15,TCCCGGACAGTAACGGAGA,0.312
16,TCCCTTGGAGTTAGGGAGA,0.2
17,TCCCTGCAAGTTGATGAGA,0.246
18,TCCCGACTAGTGATAGAGA,0.632
19,TCCCCCTCAGTTTGCGAGA,0.518
20,TCCCCACTAGTTAAGGAGA,0.225
21,TCCCATAAAGTGACGGAGA,0.305
22,TCCCCTGCAGTTGGAGAGA,0.159
23,TCCCTACAAGTGGATGAGA,0.221
24,TCCCGGGGAGTGCTGGAGA,0.359
25,TCCCGGTCAGTGGTGGAGA,0.24
26,TCCCGTTGAGTAGGGGAGA,0.0793

row,Sequence,TetR repression strength
1,TCCCGTAGAGTGCAAGAGA,0.396
2,TCCCTAACAGTGATGGAGA,0.278
3,TCCCCACCAGTCAATGAGA,0.315
4,TCCCATGGAGTACTGGAGA,0.0311
5,TCCCTGATAGTCGAAGAGA,1.14
6,TCCCCCTGAGTCATTGAGA,0.526
7,TCCCTGGTAGTTGCTGAGA,0.189
8,TCCCAGCTAGTGAGTGAGA,0.716
9,TCCCGATCAGTGACAGAGA,0.742
10,TCCCTATCAGTGGGTGAGA,0.554
11,TCCCTTATAGTGCCTGAGA,0.162
12,TCCCAGCTAGTGAACGAGA,0.379
13,TCCCTTTGAGTTATCGAGA,0.384
14,TCCCGAGGAGTAAGTGAGA,0.204
15,TCCCTTCTAGTTGTTGAGA,0.216
16,TCCCGGATAGTTGATGAGA,0.285
17,TCCCGTCTAGTAGCAGAGA,0.634
18,TCCCAGGCAGTAAGGGAGA,0.0777
19,TCCCGGCAAGTGCTTGAGA,0.155
20,TCCCAGGAAGTCGTTGAGA,0
21,TCCCTCCGAGTCATCGAGA,0.264
22,TCCCGGATAGTGATCGAGA,0.33
23,TCCCCTGTAGTGTGCGAGA,0.297
24,TCCCCTCCAGTGAAGGAGA,0.572
25,TCCCCAGCAGTTTAGGAGA,0.207
26,TCCCATTAAGTGAGAGAGA,0.478

row,Sequence,TetR repression strength
1,TCCCGAGCAGTGCAGGAGA,0.226
2,TCCCGGTCAGTGGCCGAGA,0.523
3,TCCCTATAAGTTACTGAGA,0.711
4,TCCCCGCTAGTTAAGGAGA,0.755
5,TCCCCAATAGTAGTCGAGA,0.459
6,TCCCCTGTAGTGTTTGAGA,0.396
7,TCCCGATGAGTTAAGGAGA,0.797
8,TCCCTGTAAGTCGTGGAGA,0.309
9,TCCCGGACAGTGTGAGAGA,1.2
10,TCCCGTCTAGTTCTGGAGA,0.687
11,TCCCGATGAGTCAGTGAGA,0.38
12,TCCCTTGCAGTTACCGAGA,0.874
13,TCCCCAAAAGTCATGGAGA,0
14,TCCCTATCAGTGGCGGAGA,0.715
15,TCCCATATAGTGTACGAGA,0.0769
16,TCCCATTCAGTATCGGAGA,0.159
17,TCCCACATAGTGGTAGAGA,0.199
18,TCCCGCGTAGTAGGAGAGA,0.691
19,TCCCTAATAGTGCTTGAGA,1.01
20,TCCCTGGTAGTGACCGAGA,0.116
21,TCCCGATCAGTGTTAGAGA,0.556
22,TCCCGTCCAGTGCTTGAGA,0.915
23,TCCCAGAGAGTACTAGAGA,0.336
24,TCCCGTACAGTGGGGGAGA,0.145
25,TCCCTACAAGTGCCGGAGA,0.202
26,TCCCGTCTAGTGTTTGAGA,0.371

row,Sequence,TetR repression strength
1,TCCCTCACAGTGGTAGAGA,0.157
2,TCCCATGCAGTTGGGGAGA,0.216
3,TCCCTCTAAGTTGATGAGA,0.795
4,TCCCTCGAAGTAGGGGAGA,0.154
5,TCCCTTTTAGTCTATGAGA,0.858
6,TCCCTTTAAGTAAGTGAGA,0.247
7,TCCCGTGAAGTACGCGAGA,0.217
8,TCCCGACTAGTAACTGAGA,0.613
9,TCCCTCAGAGTTCCAGAGA,0.313
10,TCCCTATTAGTGACTGAGA,0.345
11,TCCCTCACAGTCAGTGAGA,0.302
12,TCCCTGAGAGTTCGCGAGA,0.0305
13,TCCCCACAAGTTCGGGAGA,0.0657
14,TCCCAGTTAGTTCGGGAGA,0.0688
15,TCCCATTAAGTGCATGAGA,0.106
16,TCCCTAACAGTGGAAGAGA,0.299
17,TCCCTCGTAGTTCGTGAGA,0.105
18,TCCCGTCAAGTGCATGAGA,0.315
19,TCCCTATTAGTGAGTGAGA,0.762
20,TCCCTTACAGTTCCAGAGA,0.363
21,TCCCTTGTAGTCGGGGAGA,0.938
22,TCCCTCGGAGTTGGTGAGA,0.237
